Each structure is given as a SMILES string. The whole screen tested about 68,000 compounds, of which about 2,700 (4%) showed an effect of 50% or more. This excerpt belongs to a sample that is enriched for strong results.

This is an account of results in ChEMBL document CHEMBL4513216, “Probing the Open Global Health Chemical Diversity Library for Multistage-Active Starting Points for Next-Generation Antimalarials” (ACS Infect Dis, 2020).

In this assay the test system is Plasmodium berghei. The assay is described as follows: Screen against P. berghei liver stage (PbLuc), transformed with Luciferase, at 2uM. Format: functional, HepG2. The note with it: tested at 2 uM.
Consider `O=C(c1cnc(-c2ncccn2)s1)N1CCCC(n2cccn2)C1` (configuration not stated), for which the INHIBITION was 5.09%.
The same measure for `O=S(=O)(c1cccnc1)N1C[C@H]2CC[C@@H](C1)N(Cc1ccccc1)C2`: -11.31%.
On to `CN1CCN(c2ccccc2NC(=O)NCCc2ccccc2)CC1`, for which the INHIBITION is -10%.
The same measure for `O=C(CCc1cccc(Cl)c1Cl)N1CCOCC1c1ncon1` (configuration not stated): 58.52%; for `Cc1ccc(-c2ncc(CNc3cnccc3CO)s2)cc1`: -13.13%; for `Cc1cnc(CN(C)C(=O)C23CNCC2CNC3)[nH]1` (configuration not stated): -16.03%.
Take `OC1CCCN(CCNc2ncc(Cl)cc2F)C1` (configuration not stated): the INHIBITION is on record as -23.46%.
The same measure for `CC(C)Oc1cc(N2CCN(Cc3ccsc3)C(CCO)C2)nc(N)n1` (configuration not stated): 51.76%; for `COc1ccc(CCCN(C)C(=O)c2cc(Cl)c[nH]2)cc1OC`: 32.31%; for `Cc1n[nH]c2c1C(c1ccncc1)SCC(=O)N2` (configuration not stated): 19.08%.
Turning to `C=C(C)COc1ccccc1C(=O)NCCCc1nnn[nH]1`, the INHIBITION came to -24.7%.
In the case of `CCn1cc(NC(=O)CN2CCC(Oc3ccccc3C)CC2)c(C)n1`, the INHIBITION came out at 45.49%.
Regarding `CC(=O)N1CCc2ccc(NC(=O)c3cn(C)nn3)cc2C1`, the INHIBITION is given as 29.65%.
Take `C1CCC(CNC2CCSCC2)(N2CCOCC2)CC1`: the INHIBITION is recorded as 60.13%.
Take `Cc1noc(C)c1S(=O)(=O)NC(=O)COc1ccc2c(c1)CCC2`: the INHIBITION worked out at 56.78%.
Regarding `Cc1cnc2c(c1NCc1ccncc1)c(=O)n(C)c(=O)n2C`, the INHIBITION is listed as 29.42%.
Take `CCn1cnnc1C1CCN(C(=O)c2c(C)oc(C)c2C)CC1`: the INHIBITION was -11.32%.
As for `Cc1cc(C)n2ncc(CN3C[C@@H](O)[C@H](Oc4ccccc4)C3)c2n1`, the INHIBITION is recorded as -0.44%.
For the molecule `CCCN1C[C@H](NC(=O)c2cccs2)[C@@H](c2ccc(OC)cc2)C1`, the INHIBITION is 53.65%.
The same measure for `O=C(NCCn1cccc1)C1CCC(=O)N(C2CCCC2)C1` (configuration not stated): 10.75%.
The same measure for `CCc1nc(CC(=O)N2CCCCC2Cn2cccn2)cs1` (configuration not stated): 21.12%; for `Cc1nc(N2CCOCC2)nc2c1COCC21CCN(CC(C)C)C1` (configuration not stated): 53.55%; for `Cc1noc(C)c1CN1CCN(C(C)c2nc(C3CC3)no2)CC1` (configuration not stated): 33.22%.
Consider `CCc1ccc(CN2CCCn3c(nc(Cn4ccnc4)cc3=O)C2)o1`, for which the INHIBITION stood at 54.56%.
The same measure for `CC(C)N1CCC2(CC1)CC(CC(N)=O)c1ccc(F)cc12` (configuration not stated): -94.52%.
The same measure for `CN(C)Cc1nnc2n1CCCN(C(=O)c1c[nH]cn1)C2`: -51.91%; for `Cc1ccc2nc(C3CCCN3Cc3scnc3C)[nH]c2c1` (configuration not stated): 47.23%; for `O=C(Cn1cc(C(=O)O)cn1)Nc1c(Cl)cccc1Cl`: 6.26%.
On to `Cc1cc(C(=O)N2CCN(C(=O)CC(C)C)[C@@H]3CS(=O)(=O)C[C@@H]32)no1`, for which the INHIBITION was found to be -57.02%.
As to `c1ccc(NC[C@@H]2CCC[C@@H]3CN(Cc4nccs4)C[C@@H]32)nc1`, the INHIBITION amounted to 38.11%.
In the case of `O=C(N1CCCC1)N1CCC2(CC1)CN(c1cccnc1)C(=O)CO2` it was 39.86%.
As to `CC(C)N(C)Cc1cc(=O)n2c(n1)CN(C(=O)c1cnccn1)CCC2`, the INHIBITION was found to be -14.64%.
Regarding `O=C1CCC2(CCCN(c3ncc(Cl)cc3F)C2)CN1CC1CC1` (configuration not stated), the INHIBITION was -31.23%.
In the case of `Cc1ccc(C(=O)N2C[C@H]3CCC[C@@]3(COCc3cccnc3)C2)s1` it was -5.01%.
In the case of `Cc1cnn(CC2CCCN2Cc2coc(-c3ccc(F)cc3)n2)c1` (configuration not stated) it was 7.8%; in that of `CC(C)N(C)[C@@H]1CCN(c2ncccn2)[C@H]1Cc1ccncc1`, 11.9%.
In the case of `CC(C)(C)c1nc(CN2CCCC(Cn3cncn3)C2)cs1` (configuration not stated), the INHIBITION was found to be 80.49%.
Take `Cc1ccc(C2COCCN2C(=O)c2ccc(CN(C)C)cc2)o1` (configuration not stated): the INHIBITION is 27.84%.
As for `Cc1nc(CNC(=O)CCN2CCN(c3ccccc3)CC2)oc1C`, the INHIBITION is on record as -0.39%.
The same measure for `CC(C)N1CCC(CC(=O)N2CCC(C(O)c3nccn3C)CC2)CC1` (configuration not stated): 15.11%; for `CC(NC(=O)NCCCn1cccn1)c1cccnc1` (configuration not stated): -8.05%; for `CN1CCC(c2cccc(NCc3nccn3C)n2)CC1`: 29.25%.
In the case of `Cc1nc[nH]c1C(=O)N1CCC2(CN(C)C(=O)O2)C1` (configuration not stated) it was 36.22%; in that of `COc1ccc(C)cc1CN(C)CCCNS(C)(=O)=O`, -81.99%.
As to `Cc1nc(-c2cc(Cl)cc3c2OC(CN)C3)c[nH]1` (configuration not stated), the INHIBITION is 26.74%.
With `CCSc1ccc(C(=O)N2CCC3(CCC(=O)N(C)C3)CC2)s1`, the INHIBITION turned out to be -12.89%.
Regarding `O=C(NCCc1ccco1)Nc1cc(C(F)(F)F)c[nH]c1=O`, the INHIBITION was found to be -6.16%.
In the case of `Cc1cc(C)c2cc(CNC3CCCCC3)c3nn(C)c(=O)n3c2c1` it was 14.26%.
Take `COCC(c1cccc(C(F)(F)F)c1)N(C)C(=O)c1ccncc1` (configuration not stated): the INHIBITION is recorded as 14.82%.
The same measure for `Cn1cnc2cc(C(=O)N3CCN(CCO)[C@@H]4CS(=O)(=O)C[C@@H]43)ccc21`: 55.36%; for `CCN1CCC2(CCC1=O)CN(c1cnc3ccccc3n1)CCN2C` (configuration not stated): -40.52%.
In the case of `Cc1n[nH]c(C2CN(C(=O)c3ccc4c(c3)COC4)CCO2)n1` (configuration not stated) it was 67.28%.
